Measles CPE: protection of cells from measles virus; AID 841; protection (pct of control), % at 4 µM; Measles virus-infected cells, CPE protection, absorbance; 140,000 tested, 1.5% active; in the data active = protection mostly above about 24%, no sharp cut-off; inactive = mostly below about 26%
Phagocyt inh: macrophage phagocytosis inhibition. inhibition, % at 5 µM. 110,000 tested, 0.07% active. AID 1029. J774A.1 macrophage IgG-bead phagocytosis, imaging;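 active = inhibition above the mean of the plate negative controls plus 5 SD, cut at about 13% in these data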;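 also: phagocytic index as fraction of beads internalized from green versus red external bead signal; plate controls were DMSO negative control for no effect and cytochalasin-D positive control for full effect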
SDO1 yeast rescue: compounds rescuing growth of sdo1-depleted yeast, bone marrow failure model; 140,000 tested, 0.21% active; S. cerevisiae sdo1-depleted JHY4D growth rescue, OD600 30 h; hits give high values; pdr5 snq2 efflux-pump mutant strain; z-score at 10 µM;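 active = z-score above 3 at both the 24 hr and the 30 hr optical density reads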;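 also: z-score against mean and SD of all compound wells on the same plate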
An asterisk follows results filed as active; / = no result given; [ ] = dose if it differs, or a comment. Compounds with a hit are over-represented: about 1.8% of the library has one in this group of screens.

SMILES | Measles CPE | Phagocyt inh | SDO1 yeast rescue
C/C=C/c1ccc(OCC(=O)OCc2csc(Nc3ccc(C)cc3)n2)c(OC)c1 | 16 | -2 | -0.77
Cn1c(Cn2cnc([N+](=O)[O-])n2)nnc1SCC(=O)Nc1ccccc1 | 5 | -4 | 1.1
CCCOC(=O)CN1C(=O)c2ccccc2C1=O | 20* | 1 | 0.74
CCCn1nc2cc(C(=O)NCc3ccc(C)cc3)ccc2c1OCC | 84* | / | -0.12
CCOc1cc(C(=O)CSc2nnc(CNc3ccc(Cl)cc3)o2)ccc1NC(=O)CC | 6 | -1 | -0.65
COc1ccc2c(Cl)c(-c3nnc4n3CCCCC4)sc2c1 | 43* | 1 | -1.3
CS(=O)(=O)Nc1ccc2c(c1)C(=O)OC2 | 53* | 0 | 0.56
c1ccc(Cc2nnc3sc(-c4ccncc4)nn23)cc1 | 12 | -1 | -0.88
CS(=O)(=O)N(Cc1ccccc1)c1ccc(C(=O)NC2CCCCC2O)cc1 (configuration not stated) | 4 | 0 | 1
O=C(CSc1nnnn1-c1ccc(Cl)cc1)N1CCc2ccccc2C1 | 4 | 0 | -2
Cc1ccc2nc(-c3ccc(Br)o3)oc(=O)c2c1 | 5 | -3 | -0.23
O=C(Nc1nc2ccccc2n1CCOc1ccc(Cl)cc1)c1ccco1 | 40* | 1 | -1.5
Brc1ccc(-n2cc(-c3ccccc3)c3c(NN4CCOCC4)ncnc32)cc1 | 8 | 1 | -1.4
Cc1cc(NC(=O)COC(=O)COc2cccc3c2OC(C)(C)C3)no1 | / | -1 | 0.78
O=S(=O)(c1ccc(-c2cn3ccccc3n2)cc1)N1CCOCC1 | 63* | -1 | 0.36
O=C(NC1CCCCCC1)c1cccc(COCC(F)(F)F)c1 | 36* | / | 0.61
CNC(=O)CCn1nc(-c2ccccc2)c2ccccc2c1=O | 20 | -1 | 0.12
Cc1ccc(/C=C2\Oc3cc(OC(=O)N4CCOCC4)ccc3C2=O)cc1 | 11 | / | 0.04
CC(C)NC(=S)NC(=O)/C=C/c1ccc(F)cc1 | 36* | -2 | -0.11
CC(=O)N1CCc2cc(C(=O)CN3CCC(C)CC3)ccc21 | 35* | 0 | 1.1
CCOC(=O)/C=C/C(=O)OCC(=O)Nc1ccc(OC)c(Cl)c1 | 22 | / | -1.8
Cc1nc2ccccc2n1/N=C/c1cccnc1 | 43 | 0 | 0.29
Cc1ccnc(NC(=O)Nc2cccc(F)c2)c1 | 6 | 0 | -0.95
CCN1C(=O)S/C(=C/c2cn(C)c3ccccc23)C1=O | 5 | 0 | -1.1
O=C(CSc1nnc(-c2ccc(F)cc2)c2ccccc12)Nc1c(F)cccc1F | 37* | -3 | -1
SMILES | Measles CPE | Phagocyt inh | SDO1 yeast rescue
O=C(CSc1nnc(CCCN2C(=O)c3cccc4cccc(c34)C2=O)n1-c1ccccc1)NCCCN1CCOCC1 | 13 | -1 | 0.78
Cc1ccccc1C(=O)Nc1cc(S(=O)(=O)N2CCCCC2)ccc1N1CCN(C)CC1 | 33* | / | 0.14
N#Cc1c(NC(=S)NC(=O)c2ccccc2)sc2c1CCCC2 | 9 | 1 | 0.06
CCOC(=O)c1c(C)n(C)c2ccc(OC)c(NC(=O)CN3CCN(C(=O)c4ccco4)CC3)c12 | 26* | 0 | 0.28
O=S(=O)(c1cccc(NC(=S)Nc2ccc(Br)cc2Cl)c1)N1CCOCC1 | 5 | / | 0.07
COc1ccc(-n2c(N)c(C(=O)NCc3ccco3)sc2=S)cc1 | 4 | / | 1.6
CCOC(=O)c1c(C)n(C)c2ccc(OC)c(NC(=O)CN3CCN(C4CCCCC4)CC3)c12 | 4 | 2 | -0.19
CCCc1nnc(NC(=O)CCC(=O)N2CCN(CCOc3ccc(C)cc3)CC2)s1 | 2 | -1 | 0.48
COc1ccnc(Oc2ccc3ccccc3c2)c1C#N | 19 | -2 | 0.32
O=C(CN1CCN(c2ccccc2)CC1)N1N=CCC1c1ccccc1 (configuration not stated) | 3 | / | -0.08
CN1CCC(N2CCN(c3cccc(C(F)(F)F)c3)CC2)CC1 | 5 | / | 1.2
O=C(Nc1ccc(Cl)cc1C(F)(F)F)c1ccccc1 | 7 | 0 | -0.65
C(=N\c1nc2ccccc2n1CCN1CCCCC1)/c1ccc2c(c1)OCO2 | 6 | 0 | 0.23
C=CCOc1c(CNc2ccc(S(N)(=O)=O)cc2)cccc1OC | 28 | / | 1
Cc1ccc(N(C(=O)Cn2nnc(-c3ccc(F)cc3)n2)C(CC(C)C)C(=O)NCC2CCCO2)cc1 (configuration not stated) | 16 | / | 0.27
COc1cc(NC(=O)c2ccc(COCC(F)(F)F)cc2)cc(OC)c1OC | 30* | -1 | -0.46
O=C1c2ccccc2-c2c1cccc2C(=O)N1CCCCCC1 | 1 | -1 | -0.91
N#Cc1c(NC(=O)c2ccccc2)sc2c1CCC2 | 2 | 3 | -0.4
CSc1nc(N)nc(SCC(=O)CC(=O)OC(C)C)c1C#N | 11 | 38*[artifact] | -0.82
CC(=O)c1ccc(NC(=O)Nc2ccc(Cl)cc2)cc1 | 6 | -1 | -1.9
NC(=O)Nc1ccc(F)cc1 | 70* | 0 | 1.5
Cc1cnc(NC(=O)c2sc3ccccc3c2Cl)s1 | 7 | -3 | -0.23
Cn1nc(C(=O)NCc2cccs2)c2ccccc2c1=O | 20 | 3 | -0.34
CNC(=O)NC(=O)CSc1nc2cc(C(=O)OC)ccc2c(=O)n1-c1ccccc1 | 11 | -1 | 0.2
CN(c1cccc(NC(=O)COc2ccc(Cl)cc2Cl)c1)S(C)(=O)=O | 2 | / | -0.28
SMILES | Measles CPE | Phagocyt inh | SDO1 yeast rescue
CCOC(=O)c1cc2c(n(-c3ccccc3)c1=O)CC(C)(C)CC2=O | 3 | 1 | 1.4
Cn1c(-c2ccccc2)cnc1SCC(=O)N1CCCCC1 | 18* | / | 0.91
O=C(COC(=O)C12CC3CC(CC(C3)C1)C2)NCCc1ccccc1 | 43* | 0 | 0.12
O=C(O)C1CCCN1S(=O)(=O)c1ccc(Cl)c(Cl)c1 (configuration not stated) | 15 | -2 | 0.53
COc1ccc(-n2nnnc2-c2cnc3cc4c(cc3c2C)OCO4)cc1 | 53* | 1 | -0.61
COc1ccc(-c2c3c(nc4sc5c(Cl)nc(C)nc5c24)CCC3)cc1 | 3 | / | -0.46
CC1CC(=O)Nc2ccccc2N1S(=O)(=O)c1cccc(Cl)c1 (configuration not stated) | 39* | -12 | -0.14
CCOc1ccccc1NC1c2ccccc2C(=O)N1c1cccnc1 (configuration not stated) | 6 | 0 | 0.1
CN(C)CCC(=O)c1ccc2c(c1)OCO2 | 15 | / | 0.32
CN1C(=O)c2ccccc2Sc2ccc(NC(=O)N3CCCC3)cc21 | 6 | / | 0.58
Cc1sc(N/N=C/c2ccco2)nc1-c1ccccc1 | 18 | -5 | -0.2
O=C1NCCCC1C(=O)N1CCN(C(c2ccccc2)c2ccccc2)CC1 (configuration not stated) | 6 | 2 | -0.08
O=c1oc2cc(OCc3c(F)cccc3Cl)ccc2cc1-c1ccccn1 | 46* | / | 0.25[8.6 µM]
